Common to all, as to experiment: DAPPL (digital affinity profiling via proximity ligation, sequencing); 10 mM Tris-HCl pH 7.5, 50 mM NaCl, 1 mM DTT, 4% glycerol, room temperature, 30 min; GST-TFs on glutathione beads, 16-mer random dsDNA library, 0.1% formaldehyde crosslink after washing; high values mean tight binding
Holding throughout (conditions): protein: recombinant; tags: N-terminal GST; dsDNA, one strand shown

One experiment addresses T1, FLI1 (Homo sapiens, UniProt Q01543 1-452).
T1 sequence: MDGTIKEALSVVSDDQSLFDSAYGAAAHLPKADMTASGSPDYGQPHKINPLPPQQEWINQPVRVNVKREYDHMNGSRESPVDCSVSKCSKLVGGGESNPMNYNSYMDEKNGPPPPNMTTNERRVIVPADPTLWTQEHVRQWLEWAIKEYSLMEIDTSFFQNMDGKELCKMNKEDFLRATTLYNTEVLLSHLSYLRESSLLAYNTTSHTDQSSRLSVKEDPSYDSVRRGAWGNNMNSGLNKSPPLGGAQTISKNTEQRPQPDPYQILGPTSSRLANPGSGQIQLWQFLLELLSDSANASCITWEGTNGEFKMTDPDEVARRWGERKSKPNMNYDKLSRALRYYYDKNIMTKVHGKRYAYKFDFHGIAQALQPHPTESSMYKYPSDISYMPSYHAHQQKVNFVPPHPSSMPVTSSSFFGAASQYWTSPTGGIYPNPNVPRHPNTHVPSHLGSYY
Summed up: (§1)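 Pools were built from human transcription factors expressed in yeast as GST fusions, captured on glutathione beads and DNA-barcoded, along with a tag-only sample. Incubation with 200 nmole of a 16-mer random double-stranded DNA library lasted 30 min at room temperature in Tris/NaCl/DTT/glycerol buffer, and was followed by washing, 0.1% formaldehyde crosslinking, proximity ligation, PCR amplification and Illumina NextSeq500 sequencing. Binding signal is the quotient of each hexamer's read frequency for a factor and its frequency for the tag-only sample.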

A further experiment deals with T2, ERG (Homo sapiens, UniProt P11308 1-479).
T2 sequence: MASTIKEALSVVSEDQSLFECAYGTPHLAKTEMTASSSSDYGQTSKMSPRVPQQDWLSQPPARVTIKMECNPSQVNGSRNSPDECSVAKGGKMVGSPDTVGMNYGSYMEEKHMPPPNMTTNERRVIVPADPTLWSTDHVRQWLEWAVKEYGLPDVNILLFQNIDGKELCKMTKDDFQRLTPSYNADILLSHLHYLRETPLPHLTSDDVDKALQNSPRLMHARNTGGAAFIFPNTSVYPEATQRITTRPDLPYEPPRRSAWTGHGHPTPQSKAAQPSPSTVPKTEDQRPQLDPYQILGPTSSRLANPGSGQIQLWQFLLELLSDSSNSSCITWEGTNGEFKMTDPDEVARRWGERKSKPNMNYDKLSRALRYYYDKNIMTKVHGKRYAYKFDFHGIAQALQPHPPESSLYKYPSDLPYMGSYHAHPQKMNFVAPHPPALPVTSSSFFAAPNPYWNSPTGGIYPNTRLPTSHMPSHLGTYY
The procedure, abridged:
as §1

The target of a further experiment is T3, EHF (Homo sapiens, UniProt Q9NZC4 1-300).
T3 sequence: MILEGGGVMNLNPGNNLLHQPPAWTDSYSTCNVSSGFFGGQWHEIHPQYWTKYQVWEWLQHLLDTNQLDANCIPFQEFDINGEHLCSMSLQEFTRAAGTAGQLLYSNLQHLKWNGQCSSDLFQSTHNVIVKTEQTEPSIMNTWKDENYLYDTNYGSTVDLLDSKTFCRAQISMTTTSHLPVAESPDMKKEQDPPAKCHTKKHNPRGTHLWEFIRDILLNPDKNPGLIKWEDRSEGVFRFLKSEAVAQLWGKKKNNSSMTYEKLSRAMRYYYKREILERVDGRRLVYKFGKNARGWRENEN
The procedure, abridged:
as §1

In another experiment the target is SPIB (Homo sapiens, UniProt Q01892 1-262). The procedure, abridged: as §1
Sequence of SPIB (Q01892 whole entry): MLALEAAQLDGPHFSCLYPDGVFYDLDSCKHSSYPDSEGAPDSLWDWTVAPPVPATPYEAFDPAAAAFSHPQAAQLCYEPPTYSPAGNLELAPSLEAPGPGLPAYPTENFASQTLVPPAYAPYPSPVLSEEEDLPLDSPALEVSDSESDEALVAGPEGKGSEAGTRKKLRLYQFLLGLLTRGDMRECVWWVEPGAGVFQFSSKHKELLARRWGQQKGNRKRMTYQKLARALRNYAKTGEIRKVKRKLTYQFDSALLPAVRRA
For another experiment, the target named is T4, FEV (Homo sapiens, UniProt Q99581 1-238).
T4 sequence: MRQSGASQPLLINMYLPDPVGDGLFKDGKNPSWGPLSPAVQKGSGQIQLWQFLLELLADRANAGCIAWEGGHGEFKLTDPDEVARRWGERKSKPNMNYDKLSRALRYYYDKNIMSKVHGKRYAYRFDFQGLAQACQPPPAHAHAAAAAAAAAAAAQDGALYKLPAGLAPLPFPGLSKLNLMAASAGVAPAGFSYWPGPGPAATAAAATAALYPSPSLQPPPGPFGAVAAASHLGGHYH
Summed up: as §1

The target in a further experiment is ETV5 (Homo sapiens, UniProt P41161 1-510). Summed up: as §1
Sequence of ETV5 (P41161 whole entry): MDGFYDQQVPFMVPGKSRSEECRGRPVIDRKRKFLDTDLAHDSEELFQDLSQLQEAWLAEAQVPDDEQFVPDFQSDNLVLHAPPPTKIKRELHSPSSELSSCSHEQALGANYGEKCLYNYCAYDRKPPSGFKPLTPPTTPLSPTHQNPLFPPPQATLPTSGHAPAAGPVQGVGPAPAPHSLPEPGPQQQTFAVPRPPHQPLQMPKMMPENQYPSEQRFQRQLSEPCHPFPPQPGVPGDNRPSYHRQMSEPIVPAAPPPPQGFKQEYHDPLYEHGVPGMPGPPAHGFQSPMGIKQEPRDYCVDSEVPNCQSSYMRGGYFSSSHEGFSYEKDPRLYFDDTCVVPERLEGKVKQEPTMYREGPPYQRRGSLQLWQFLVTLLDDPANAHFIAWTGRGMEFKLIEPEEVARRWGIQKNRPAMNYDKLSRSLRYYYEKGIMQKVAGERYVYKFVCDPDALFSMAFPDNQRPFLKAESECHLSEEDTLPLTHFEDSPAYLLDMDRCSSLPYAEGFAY
Another experiment deals with T5, SPIC (Homo sapiens, UniProt Q8N5J4 1-248).
T5 sequence: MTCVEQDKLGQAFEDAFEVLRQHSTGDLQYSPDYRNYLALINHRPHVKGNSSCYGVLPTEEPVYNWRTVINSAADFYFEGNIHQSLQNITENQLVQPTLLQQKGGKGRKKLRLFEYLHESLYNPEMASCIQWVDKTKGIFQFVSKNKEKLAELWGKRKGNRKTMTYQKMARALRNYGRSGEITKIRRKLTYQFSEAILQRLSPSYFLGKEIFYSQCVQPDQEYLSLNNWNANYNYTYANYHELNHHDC
Summed up:
as §1

The target of another experiment is ETV1 (Homo sapiens, UniProt P50549 1-477). The procedure, abridged: as §1
Sequence of ETV1 (P50549 whole entry): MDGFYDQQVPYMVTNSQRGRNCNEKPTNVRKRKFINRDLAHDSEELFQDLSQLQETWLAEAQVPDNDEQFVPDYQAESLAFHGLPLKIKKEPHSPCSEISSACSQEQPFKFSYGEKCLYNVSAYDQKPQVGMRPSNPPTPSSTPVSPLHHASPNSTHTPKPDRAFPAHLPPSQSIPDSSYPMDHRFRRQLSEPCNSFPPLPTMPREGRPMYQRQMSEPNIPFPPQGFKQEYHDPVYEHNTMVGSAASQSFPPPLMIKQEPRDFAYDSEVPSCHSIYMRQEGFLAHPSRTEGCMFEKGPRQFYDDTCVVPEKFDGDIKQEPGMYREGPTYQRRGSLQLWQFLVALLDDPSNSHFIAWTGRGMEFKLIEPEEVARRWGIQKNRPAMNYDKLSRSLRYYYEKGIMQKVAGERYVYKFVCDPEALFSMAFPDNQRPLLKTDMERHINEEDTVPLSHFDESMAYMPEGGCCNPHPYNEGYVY
Another experiment concerns the target T6, ETV3L (Homo sapiens, UniProt Q6ZN32 1-361).
T6 sequence: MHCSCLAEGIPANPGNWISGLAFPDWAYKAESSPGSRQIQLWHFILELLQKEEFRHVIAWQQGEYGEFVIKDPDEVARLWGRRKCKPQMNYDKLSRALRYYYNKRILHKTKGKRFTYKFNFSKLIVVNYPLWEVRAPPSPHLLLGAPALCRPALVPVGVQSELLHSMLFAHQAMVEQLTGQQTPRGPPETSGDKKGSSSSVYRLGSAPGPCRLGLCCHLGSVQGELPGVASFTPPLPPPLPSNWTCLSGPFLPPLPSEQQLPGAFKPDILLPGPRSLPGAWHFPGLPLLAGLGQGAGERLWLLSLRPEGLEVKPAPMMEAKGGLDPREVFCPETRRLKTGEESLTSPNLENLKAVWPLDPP
The procedure, abridged: as §1

The target of another experiment is T7, ETS2 (Homo sapiens, UniProt P15036 1-469).
T7 sequence: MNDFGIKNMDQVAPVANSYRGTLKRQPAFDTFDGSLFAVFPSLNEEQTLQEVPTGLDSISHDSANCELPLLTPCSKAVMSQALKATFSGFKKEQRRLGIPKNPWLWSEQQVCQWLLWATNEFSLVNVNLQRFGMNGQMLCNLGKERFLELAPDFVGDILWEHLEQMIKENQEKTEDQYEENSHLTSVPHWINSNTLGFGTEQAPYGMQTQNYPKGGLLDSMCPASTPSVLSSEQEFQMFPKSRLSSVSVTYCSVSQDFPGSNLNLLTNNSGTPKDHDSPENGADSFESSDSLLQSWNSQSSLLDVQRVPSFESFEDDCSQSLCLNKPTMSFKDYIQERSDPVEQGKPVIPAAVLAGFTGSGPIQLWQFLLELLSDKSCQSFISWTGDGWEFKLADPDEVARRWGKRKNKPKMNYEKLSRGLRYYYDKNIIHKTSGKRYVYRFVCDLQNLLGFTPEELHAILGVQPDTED
Summed up: as §1

A further experiment deals with T8, ELF5 (Homo sapiens, UniProt Q9UKW6-2 1-255).
T8 sequence: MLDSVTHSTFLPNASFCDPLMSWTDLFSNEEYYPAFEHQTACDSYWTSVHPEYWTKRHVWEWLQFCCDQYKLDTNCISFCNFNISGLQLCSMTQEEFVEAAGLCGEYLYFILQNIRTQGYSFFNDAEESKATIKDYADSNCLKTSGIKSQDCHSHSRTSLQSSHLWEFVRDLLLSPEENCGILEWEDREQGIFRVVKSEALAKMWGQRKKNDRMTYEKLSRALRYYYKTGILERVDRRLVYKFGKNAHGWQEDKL
The procedure, abridged: as §1

The target of the next experiment is T9, ETV3 (Homo sapiens, UniProt P41162-2 1-143).
T9 sequence: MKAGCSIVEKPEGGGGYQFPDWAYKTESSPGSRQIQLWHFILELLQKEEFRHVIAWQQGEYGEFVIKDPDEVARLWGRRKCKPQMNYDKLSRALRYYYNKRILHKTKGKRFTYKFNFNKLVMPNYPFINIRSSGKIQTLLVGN
Summed up:
as §1

In the next experiment the target is ETV6 (Homo sapiens, UniProt P41212 1-452). The procedure, abridged:
as §1

The target of the next experiment is T10, ELK1 (Homo sapiens, UniProt P19419 1-428).
T10 sequence: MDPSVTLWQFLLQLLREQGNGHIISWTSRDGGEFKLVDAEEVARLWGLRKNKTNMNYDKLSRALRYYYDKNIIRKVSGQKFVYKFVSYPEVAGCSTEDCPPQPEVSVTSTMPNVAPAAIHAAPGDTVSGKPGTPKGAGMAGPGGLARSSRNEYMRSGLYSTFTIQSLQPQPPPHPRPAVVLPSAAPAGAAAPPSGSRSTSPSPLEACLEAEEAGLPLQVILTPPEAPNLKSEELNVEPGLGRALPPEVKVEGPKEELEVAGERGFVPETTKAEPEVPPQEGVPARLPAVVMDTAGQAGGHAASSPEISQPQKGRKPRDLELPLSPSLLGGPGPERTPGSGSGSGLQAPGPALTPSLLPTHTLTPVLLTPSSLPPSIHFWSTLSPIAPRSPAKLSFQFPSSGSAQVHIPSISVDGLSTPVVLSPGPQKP
The procedure, abridged: as §1

Another experiment has as its target T11, GABPA (Homo sapiens, UniProt Q06546 1-454).
T11 sequence: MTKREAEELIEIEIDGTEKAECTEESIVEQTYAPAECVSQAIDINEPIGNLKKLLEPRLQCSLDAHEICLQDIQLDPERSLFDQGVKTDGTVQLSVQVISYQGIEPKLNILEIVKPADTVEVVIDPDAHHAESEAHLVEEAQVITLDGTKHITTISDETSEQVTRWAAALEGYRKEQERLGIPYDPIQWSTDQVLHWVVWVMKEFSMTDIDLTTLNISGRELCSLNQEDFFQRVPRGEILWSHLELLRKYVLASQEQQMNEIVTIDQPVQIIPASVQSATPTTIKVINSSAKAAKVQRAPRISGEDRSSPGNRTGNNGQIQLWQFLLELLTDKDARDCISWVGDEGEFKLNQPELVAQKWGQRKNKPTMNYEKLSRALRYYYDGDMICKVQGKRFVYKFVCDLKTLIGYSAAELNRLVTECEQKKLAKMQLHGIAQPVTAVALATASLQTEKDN
Summed up: as §1

The target in the next experiment is ELF1 (Homo sapiens, UniProt P32519 1-619). Summed up:
as §1

Another experiment concerns the target T12, ELK3 (Homo sapiens, UniProt P41970 1-407).
T12 sequence: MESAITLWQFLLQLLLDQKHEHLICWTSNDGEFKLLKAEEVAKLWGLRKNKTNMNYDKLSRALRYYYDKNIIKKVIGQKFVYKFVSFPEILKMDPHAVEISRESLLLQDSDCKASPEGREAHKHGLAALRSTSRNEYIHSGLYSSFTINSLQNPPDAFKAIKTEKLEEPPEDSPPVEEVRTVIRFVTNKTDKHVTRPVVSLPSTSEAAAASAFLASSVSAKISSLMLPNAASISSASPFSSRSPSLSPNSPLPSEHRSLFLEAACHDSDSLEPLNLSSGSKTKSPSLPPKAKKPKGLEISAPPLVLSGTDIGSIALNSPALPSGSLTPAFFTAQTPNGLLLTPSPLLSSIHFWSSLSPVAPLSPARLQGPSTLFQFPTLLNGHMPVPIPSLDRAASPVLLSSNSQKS
The procedure, abridged:
as §1

The next experiment addresses T13, ERF (Homo sapiens, UniProt P50548 1-548).
T13 sequence: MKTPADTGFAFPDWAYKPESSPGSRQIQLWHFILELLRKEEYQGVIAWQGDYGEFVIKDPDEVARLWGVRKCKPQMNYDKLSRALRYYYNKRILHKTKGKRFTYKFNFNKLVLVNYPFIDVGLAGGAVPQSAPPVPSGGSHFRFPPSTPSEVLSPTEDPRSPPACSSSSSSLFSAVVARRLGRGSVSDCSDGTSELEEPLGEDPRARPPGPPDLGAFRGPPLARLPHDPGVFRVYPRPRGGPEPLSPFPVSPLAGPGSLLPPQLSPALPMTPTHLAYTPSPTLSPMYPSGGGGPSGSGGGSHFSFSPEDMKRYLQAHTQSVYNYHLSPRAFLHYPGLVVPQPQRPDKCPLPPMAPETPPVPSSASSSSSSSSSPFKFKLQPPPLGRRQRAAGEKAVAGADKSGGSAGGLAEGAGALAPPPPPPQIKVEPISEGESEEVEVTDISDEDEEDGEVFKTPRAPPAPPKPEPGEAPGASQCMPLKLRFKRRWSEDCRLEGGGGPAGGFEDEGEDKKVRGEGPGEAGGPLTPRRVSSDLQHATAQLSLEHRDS
The procedure, abridged:
as §1

Sequence of ETV6 (P41212 whole entry): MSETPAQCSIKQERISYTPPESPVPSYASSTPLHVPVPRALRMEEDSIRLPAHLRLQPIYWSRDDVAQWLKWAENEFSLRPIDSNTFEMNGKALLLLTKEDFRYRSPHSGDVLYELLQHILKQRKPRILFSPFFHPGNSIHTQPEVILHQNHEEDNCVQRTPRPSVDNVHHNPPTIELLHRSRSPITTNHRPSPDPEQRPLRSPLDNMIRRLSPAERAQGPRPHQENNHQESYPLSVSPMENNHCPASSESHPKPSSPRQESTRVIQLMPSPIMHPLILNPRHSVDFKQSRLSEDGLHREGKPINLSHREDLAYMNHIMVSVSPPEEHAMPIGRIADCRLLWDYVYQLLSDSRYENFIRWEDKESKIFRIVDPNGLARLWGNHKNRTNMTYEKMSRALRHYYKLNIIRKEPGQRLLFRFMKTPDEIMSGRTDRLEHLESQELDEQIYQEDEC
Sequence of ELF1 (P32519 whole entry): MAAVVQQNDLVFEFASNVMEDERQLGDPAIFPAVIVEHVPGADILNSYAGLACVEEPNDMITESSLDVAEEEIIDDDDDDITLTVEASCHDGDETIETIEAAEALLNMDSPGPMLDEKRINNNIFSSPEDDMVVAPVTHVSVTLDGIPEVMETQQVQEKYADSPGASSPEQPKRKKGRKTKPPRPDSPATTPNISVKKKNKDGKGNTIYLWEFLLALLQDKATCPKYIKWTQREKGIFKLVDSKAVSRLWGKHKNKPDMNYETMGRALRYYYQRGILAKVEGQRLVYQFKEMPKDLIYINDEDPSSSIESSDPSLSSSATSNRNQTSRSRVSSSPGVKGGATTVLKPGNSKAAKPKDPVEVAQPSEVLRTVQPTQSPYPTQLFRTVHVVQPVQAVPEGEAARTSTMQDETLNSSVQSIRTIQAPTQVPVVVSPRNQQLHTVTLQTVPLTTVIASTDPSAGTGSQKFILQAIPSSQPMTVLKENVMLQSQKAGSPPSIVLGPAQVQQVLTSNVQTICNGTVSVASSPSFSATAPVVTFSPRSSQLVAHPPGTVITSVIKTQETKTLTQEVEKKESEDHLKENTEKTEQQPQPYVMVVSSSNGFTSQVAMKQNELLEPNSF

As to CCCGGT, the binding signal with FLI1 was 1.01 fold enrichment (6-mer frequency, TF over GST control); with ERG, 1.09 fold enrichment (6-mer frequency, TF over GST control); with EHF, 1.14 fold enrichment (6-mer frequency, TF over GST control); with SPIB it was 1.01 fold enrichment (6-mer frequency, TF over GST control); with FEV it was 1.04 fold enrichment (6-mer frequency, TF over GST control); with ETV5 it was 1.09 fold enrichment (6-mer frequency, TF over GST control). The binding signal in the experiment with SPIC was 1.07 fold enrichment (6-mer frequency, TF over GST control); with ETV1, 1.07 fold enrichment (6-mer frequency, TF over GST control); with ETV3L, 1.01 fold enrichment (6-mer frequency, TF over GST control); with ETS2, 1.04 fold enrichment (6-mer frequency, TF over GST control); with ELF5 it was 1.05 fold enrichment (6-mer frequency, TF over GST control); with ETV3, 1.09 fold enrichment (6-mer frequency, TF over GST control). The binding signal in the experiment with ETV6 was 1 fold enrichment (6-mer frequency, TF over GST control).

As to TGGTGG, the binding signal was 1.11 fold enrichment (6-mer frequency, TF over GST control) with FLI1; 1.01 fold enrichment (6-mer frequency, TF over GST control) with ELK1; 1.12 fold enrichment (6-mer frequency, TF over GST control) with GABPA; 1.1 fold enrichment (6-mer frequency, TF over GST control) with ERG; 1.03 fold enrichment (6-mer frequency, TF over GST control) with ELF1; 1.05 fold enrichment (6-mer frequency, TF over GST control) with SPIB. Besides, the binding signal in the experiment with ELK3 is 1.22 fold enrichment (6-mer frequency, TF over GST control); with ETV5, 1.03 fold enrichment (6-mer frequency, TF over GST control); with SPIC it was 1.03 fold enrichment (6-mer frequency, TF over GST control); in the experiment with ETV1 it was 1.04 fold enrichment (6-mer frequency, TF over GST control); in the experiment with ERF it was 1.1 fold enrichment (6-mer frequency, TF over GST control); with ETS2 it was 1.08 fold enrichment (6-mer frequency, TF over GST control).

Source of the values: PMC7862700, “An all-to-all approach to the identification of sequence-specific readers for epigenetic DNA modifications on cytosine”.
